The list is not random: actives were taken first. Their share in the collection is about 2.7%.
eIF4E 4G PPI = eIF4E–eIF4G protein interaction inhibitors, primary screen, biochemical, uHTS, TR-FRET, eIF4GI fragment | TR-FRET eIF4E-eIF4GI(517-606) binding, 2 h | inhibition, % at 21.7 µM | 220,000 tested, 0.37% active | AID 782, 2007;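 active = inhibition above about 30%, limit read from the data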
14-3-3 Bad PPI = inhibitors of 14-3-3 zeta/Bad binding, primary screen, biochemical, TR-FRET, bovine 14-3-3 zeta; 14-3-3 protein zeta/delta (Bos taurus), P63103; TR-FRET 14-3-3zeta/Dy647-pBad peptide displacement, 1 h; inhibition, % at 21.7 µM; 220,000 tested, 0.71% active;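 active = inhibition above about 70%, limit read from the data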
Target sequence (P63103 whole entry, looked up): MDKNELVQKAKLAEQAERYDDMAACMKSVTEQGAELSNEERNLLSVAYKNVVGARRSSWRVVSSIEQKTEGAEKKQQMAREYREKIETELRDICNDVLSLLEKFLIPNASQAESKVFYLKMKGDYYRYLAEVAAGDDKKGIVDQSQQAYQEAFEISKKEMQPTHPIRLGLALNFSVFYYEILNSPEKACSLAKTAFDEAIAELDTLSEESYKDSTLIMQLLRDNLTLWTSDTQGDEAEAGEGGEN
Mcl1 Bid PPI = Mcl-1/Bid binding inhibitors, primary screen, biochemical, TR-FRET, 1536-well; Induced myeloid leukemia cell differentiation protein Mcl-1 (Homo sapiens), Q07820; TR-FRET Mcl-1/Bid-Dy647 peptide binding; inhibition, % at 21.7 µM; 220,000 tested, 0.97% active; AID 1021, 2008;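 active = compounds that cut the binding signal by more than half at the single screening dose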;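 also: His-tagged Mcl-1 with europium anti-His antibody binding Bid BH3 peptide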
Target sequence (Q07820 whole entry, looked up): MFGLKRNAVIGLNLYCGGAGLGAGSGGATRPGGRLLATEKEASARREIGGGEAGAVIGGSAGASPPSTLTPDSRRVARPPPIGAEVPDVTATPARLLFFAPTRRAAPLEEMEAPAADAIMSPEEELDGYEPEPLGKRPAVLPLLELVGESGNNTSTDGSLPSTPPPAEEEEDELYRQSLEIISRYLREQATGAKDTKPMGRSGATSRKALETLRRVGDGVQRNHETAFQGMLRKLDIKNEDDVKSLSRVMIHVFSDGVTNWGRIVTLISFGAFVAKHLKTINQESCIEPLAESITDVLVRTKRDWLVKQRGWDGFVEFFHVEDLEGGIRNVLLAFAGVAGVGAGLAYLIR
Pf gamet viab = late stage P. falciparum gametocyte viability inhibitors, primary screen, ATP luminescence, HTS; P. falciparum stage V gametocytes, 24 h; inhibition, % at 10.9 µM; 150,000 tested, 0.065% active; AID 743093, 2013;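 active = inhibition above the mean plus 3 SD of compounds within the control limits, set per campaign, cut at about 38% in these data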
Mcl1-Noxa inh = Mcl-1/Noxa binding inhibitors, primary screen, biochemical, TR-FRET, 1536-well; Induced myeloid leukemia cell differentiation protein Mcl-1 (Homo sapiens), Q07820; TR-FRET Mcl-1/Noxa peptide binding, 2 h; inhibition, % at 21.7 µM; 220,000 tested, 1.5% active; AID 1022, 2008;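 active = compounds that cut the protein-peptide binding signal by more than 50% relative to plate controls in a single-dose test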;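 also: His-tagged Mcl-1 with rhodamine Noxa BH3 peptide and terbium anti-His antibody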
Mcl-1 Bim block = inhibitors of Bim peptide binding to Mcl-1, primary screen, biochemical, bead-based flow cytometry, multiplex; AID 1009, 2008; Induced myeloid leukemia cell differentiation protein Mcl-1 (Homo sapiens), Q07820; 190,000 tested, 0.1% active; inhibition, % at 10 µM; Bim peptide-Mcl-1 binding; in the data active = inhibition above about 40%
A number is an active result.

Screening CCn1c2ccccc2c2cc(N)ccc21 returned eIF4E 4G PPI inactive, 14-3-3 Bad PPI inactive, Mcl1 Bid PPI inactive, Mcl1-Noxa inh 62 and Mcl-1 Bim block inactive.
For CCN(CC)c1ccc(NC(=O)c2cccnc2)cc1 the results were eIF4E 4G PPI inactive, 14-3-3 Bad PPI inactive, Mcl1 Bid PPI inactive, Mcl1-Noxa inh inactive and Mcl-1 Bim block inactive.
`Cc1cccc(-c2nc(Nc3ccc(N4CCOCC4)cc3)c3ccccc3n2)c1` gave eIF4E 4G PPI inactive, 14-3-3 Bad PPI inactive, Mcl1 Bid PPI inactive, Pf gamet viab inactive, Mcl1-Noxa inh 82 and Mcl-1 Bim block inactive.
Screening CN(C)[C@@H]1C(=O)C(C(=O)NCN2CCCC2)=C(O)[C@@]2(O)C(=O)C3=C(O)c4c(O)cccc4[C@@](C)(O)C3CC12 (some centres not stated) returned eIF4E 4G PPI 64, 14-3-3 Bad PPI 85, Mcl1 Bid PPI 87, Mcl1-Noxa inh 103 and Mcl-1 Bim block inactive.
For CCN(CC)c1ccc(C(=O)OCC(=O)Nc2ccc3[nH]c(=O)[nH]c3c2)cc1 the results were eIF4E 4G PPI inactive, 14-3-3 Bad PPI inactive, Mcl1 Bid PPI inactive, Pf gamet viab inactive, Mcl1-Noxa inh 55 and Mcl-1 Bim block inactive.
`COc1ccc(-c2csc(/C(C#N)=C\c3ccc(O)c([N+](=O)[O-])c3)n2)cc1OC` gave eIF4E 4G PPI inactive, 14-3-3 Bad PPI inactive, Mcl1 Bid PPI 70, Pf gamet viab inactive and Mcl1-Noxa inh 102.
`COc1cccc(C2C3=C(N=c4s/c(=C\c5ccc(OCC(=O)O)cc5)c(=O)n42)c2ccccc2CC3)c1` (configuration not stated) gave eIF4E 4G PPI 39.9, 14-3-3 Bad PPI inactive, Mcl1 Bid PPI inactive and Mcl1-Noxa inh 71.0.
For CS/C(=C/[N+](=O)[O-])Nc1cccc2c1C(C)CC2(C)C (configuration not stated) the results were eIF4E 4G PPI inactive, 14-3-3 Bad PPI inactive, Mcl1 Bid PPI inactive, Mcl1-Noxa inh inactive and Mcl-1 Bim block inactive.
For Cc1ccc(-n2[nH]c(=O)c3cccnc32)cc1 the results were eIF4E 4G PPI inactive, 14-3-3 Bad PPI inactive, Mcl1 Bid PPI inactive, Pf gamet viab inactive, Mcl1-Noxa inh 64.6 and Mcl-1 Bim block inactive.
Screening COc1ccc2c(c1O)-c1ccccc1CCN(C)C2 returned eIF4E 4G PPI inactive, 14-3-3 Bad PPI inactive, Mcl1 Bid PPI inactive, Mcl1-Noxa inh inactive and Mcl-1 Bim block inactive.
Screening Cc1cc(C)c[n+](-c2nc3ccccc3nc2[N-]S(=O)(=O)c2ccc(Cl)cc2)c1 returned eIF4E 4G PPI inactive, 14-3-3 Bad PPI inactive, Mcl1 Bid PPI inactive, Pf gamet viab inactive, Mcl1-Noxa inh inactive and Mcl-1 Bim block inactive.
For Brc1ccc(OCCCN2CCOCC2)cc1 the results were eIF4E 4G PPI inactive, 14-3-3 Bad PPI inactive, Mcl1 Bid PPI 65, Mcl1-Noxa inh inactive and Mcl-1 Bim block inactive.
CC(C)(C)NC(=O)NC(=O)COC(=O)CNC(=O)c1cc(Cl)cc([N+](=O)[O-])c1 was read as eIF4E 4G PPI inactive, 14-3-3 Bad PPI inactive, Mcl1 Bid PPI inactive, Pf gamet viab 42, Mcl1-Noxa inh inactive and Mcl-1 Bim block inactive.
`Cc1ccc(/C(O)=C2\C(=O)C(=O)N(C)C2c2cccc([N+](=O)[O-])c2)cc1` (configuration not stated) gave Pf gamet viab inactive.
`CCSc1nnc2c(n1)OC(c1ccc(C(=O)O)cc1)N(C(C)=O)c1ccccc1-2` (configuration not stated) gave eIF4E 4G PPI inactive, 14-3-3 Bad PPI inactive, Mcl1 Bid PPI inactive, Mcl1-Noxa inh inactive and Mcl-1 Bim block inactive.
Screening O=C(Nc1ccccc1)c1cc2ccccc2o1 returned eIF4E 4G PPI inactive, 14-3-3 Bad PPI inactive, Mcl1 Bid PPI inactive, Mcl1-Noxa inh inactive and Mcl-1 Bim block inactive.
Screening CC1CC2=C(C(=O)O1)C(c1ccc(Cl)cc1)Nc1ccccc1N2 (configuration not stated) returned eIF4E 4G PPI inactive, 14-3-3 Bad PPI inactive, Mcl1 Bid PPI inactive, Pf gamet viab inactive, Mcl1-Noxa inh inactive and Mcl-1 Bim block inactive.
For COC(=O)C(C(=O)Nc1nc2ccccc2s1)C1CCCC1 (configuration not stated) the results were eIF4E 4G PPI inactive, 14-3-3 Bad PPI inactive, Mcl1 Bid PPI inactive, Pf gamet viab inactive, Mcl1-Noxa inh inactive and Mcl-1 Bim block inactive.
CCC(=O)NC(c1cccs1)c1cc([N+](=O)[O-])c2cccnc2c1O (configuration not stated) was read as eIF4E 4G PPI inactive, 14-3-3 Bad PPI inactive, Mcl1 Bid PPI inactive, Pf gamet viab inactive, Mcl1-Noxa inh inactive and Mcl-1 Bim block inactive.
CCOC(=O)C1(C(=O)OCC)C(c2ccccc2)CC(O)N1C(C)=O (configuration not stated) was read as eIF4E 4G PPI inactive, 14-3-3 Bad PPI 92, Mcl1 Bid PPI inactive, Pf gamet viab inactive, Mcl1-Noxa inh inactive and Mcl-1 Bim block inactive.
For COc1ccc(NS(=O)(=O)c2cccc(C(=O)N/N=C/c3ccc4c(c3)OCCO4)c2)cc1 the results were eIF4E 4G PPI inactive, 14-3-3 Bad PPI inactive, Mcl1 Bid PPI 64.8, Pf gamet viab inactive, Mcl1-Noxa inh inactive and Mcl-1 Bim block inactive.
Screening COc1ccc(OCCNC(=O)c2ccccc2OCC(=O)N2CCCCC2)cc1 returned eIF4E 4G PPI inactive, 14-3-3 Bad PPI inactive, Mcl1 Bid PPI inactive, Pf gamet viab inactive, Mcl1-Noxa inh inactive and Mcl-1 Bim block 68.0.
`Cn1cccc1CNC1CCCCC1` gave eIF4E 4G PPI inactive, 14-3-3 Bad PPI inactive, Mcl1 Bid PPI inactive, Pf gamet viab inactive, Mcl1-Noxa inh inactive and Mcl-1 Bim block inactive.
`CC(CN1CCN(C)CC1)OC(=O)c1ccccc1Cl` (configuration not stated) gave eIF4E 4G PPI inactive, 14-3-3 Bad PPI 85, Mcl1 Bid PPI inactive, Mcl1-Noxa inh inactive and Mcl-1 Bim block inactive.
Screening CCOC(=O)C1CCCN(C(=O)CSCc2ccccc2)C1 (configuration not stated) returned eIF4E 4G PPI inactive, 14-3-3 Bad PPI 84, Mcl1 Bid PPI inactive, Mcl1-Noxa inh inactive and Mcl-1 Bim block inactive.
`O=C(Nc1ccc(Br)cc1Cl)c1cnccn1` gave eIF4E 4G PPI inactive, 14-3-3 Bad PPI inactive, Mcl1 Bid PPI inactive, Mcl1-Noxa inh inactive and Mcl-1 Bim block inactive.
For C/C(=N\Nc1ccc(S(N)(=O)=O)cc1[N+](=O)[O-])c1ccco1 the results were eIF4E 4G PPI inactive, 14-3-3 Bad PPI inactive, Mcl1 Bid PPI inactive, Pf gamet viab inactive and Mcl1-Noxa inh inactive.
`COc1ccc(CCn2c(=S)[nH]c3cc(C(=O)NCc4ccco4)ccc3c2=O)cc1OC` gave eIF4E 4G PPI inactive, 14-3-3 Bad PPI 77, Mcl1 Bid PPI 52, Mcl1-Noxa inh inactive and Mcl-1 Bim block inactive.
O=c1[nH]c2c(s1)C(c1ccc(O)cc1)C1C3CCC(C3)C1S2 (configuration not stated) was read as eIF4E 4G PPI inactive, 14-3-3 Bad PPI inactive, Mcl1 Bid PPI inactive, Mcl1-Noxa inh 54 and Mcl-1 Bim block inactive.
`CC(C)(C)OC(=O)C1C(=O)CC(C)(O)C(C(=O)OC(C)(C)C)C1c1cccnc1` (configuration not stated) gave eIF4E 4G PPI inactive, 14-3-3 Bad PPI 80, Mcl1 Bid PPI inactive, Pf gamet viab inactive, Mcl1-Noxa inh inactive and Mcl-1 Bim block inactive.
